Where “and” joins values, the source holds several entries; their conditions need not be identical. Equal entries are not always repeated. Screen size: about 5,500 compounds; about 2,000 (36%) were called active. Not shown: some 18% with an inconclusive outcome. Rule as the data show it: active = normalized growth mostly below about 0.91 (no sharp cut-off); inconclusive = no clear call, values can overlap the other calls; inactive = mostly above about 0.92. Some of the results follow.
Assay: chemical genetic growth profiling, strain panel (AID 1159580);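 also: tested at 20 µM; growth read once vehicle control cultures reached saturation at 30 °C; 1 = growth at the plate median or of vehicle wells; lower values mean less growth of the strain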
Conditions: S. cerevisiae deletion strains, growth OD

Measured: normalized growth

CN1CCCCC1c1ccc(-c2cccnc2)nc1 (stereo not given)
inactive: locus YAL013W, strain DEP1, active compounds read low 1.01 | locus YAL021C, strain ccr4, active compounds read low 0.987 | locus YAL026C, strain drs2, active compounds read low 0.965 | locus YAL030W, strain snc1, active compounds read low 0.984 | locus YBL061C, strain skt5, active compounds read low 0.975 | locus YBR009C, strain hhf1, active compounds read low 0.938 | locus YBR021W, strain FUR4, active compounds read low 1.1 | locus YBR023C, strain chs3, active compounds read low 0.99 | locus YBR171W, strain sec66, active compounds read low 0.971 | locus YBR229C, strain ROT2, active compounds read low 1.02 | locus YBR231C, strain swc5, active compounds read low 0.982 | locus YBR279W, strain paf1, active compounds read low 0.984 | locus YCL011C, strain gbp2, active compounds read low 0.964 | locus YCL016C, strain dcc1, active compounds read low 0.997 | locus YCL029C, strain bik1, active compounds read low 0.97 | locus YCL061C, strain MRC1, active compounds read low 0.98 | locus YCL069W, strain vba3, active compounds read low 0.979 | locus YCR088W, strain abp1, active compounds read low 0.994 | locus YDL005C, strain med2, active compounds read low 0.964 | locus YDL035C, strain GPR1, active compounds read low 1.01 | locus YDL040C, strain nat1, active compounds read low 0.983 | locus YDL074C, strain BRE1, active compounds read low 1.01 | locus YDL101C, strain DUN1, active compounds read low 1.02 | locus YDL134C, strain PPH21, active compounds read low 1.1 | locus YDL185W, strain tfp1, active compounds read low 0.959 | locus YDL192W, strain arf1, active compounds read low 0.983 | locus YDR001C, strain nth1, active compounds read low 0.962 | locus YDR069C, strain doa4, active compounds read low 0.962 | locus YDR101C, strain arx1, active compounds read low 0.999 | locus YDR137W, strain rgp1, active compounds read low 0.975 | locus YDR150W, strain NUM1, active compounds read low 1.01 | locus YDR159W, strain sac3, active compounds read low 0.927 | locus YDR162C, strain NBP2, active compounds read low 1.07 | locus YDR195W, strain ref2 0.929 | locus YDR297W, strain sur2, active compounds read low 0.967 | locus YDR318W, strain mcm21, active compounds read low 1 | locus YDR334W, strain swr1, active compounds read low 0.971 | locus YDR335W, strain msn5, active compounds read low 0.99 | locus YDR388W, active compounds read low 0.997 | locus YDR392W, strain spt3, active compounds read low 0.874 | locus YDR502C, strain sam2, active compounds read low 1.01 | locus YEL003W, strain gim4, active compounds read low 0.979 | locus YEL037C, strain rad23, active compounds read low 0.985 | locus YEL061C, strain CIN8 (second series), active compounds read low 0.97 | locus YEL061C, strain CIN8, active compounds read low 1.01 | locus YER015W, strain faa2, active compounds read low 0.965 | locus YER016W, strain bim1, active compounds read low 0.994 | locus YER110C, active compounds read low 1 | locus YER111C, strain swi4, active compounds read low 0.974 | locus YER155C, strain BEM2 (second series), active compounds read low 0.971 | locus YER155C, strain BEM2, active compounds read low 1.01 | locus YER167W, strain BCK2, active compounds read low 1.03 | locus YFR010W, strain ubp6, active compounds read low 0.969 | locus YGL078C, strain dbp3, active compounds read low 0.996 | locus YGL086W, strain mad1, active compounds read low 1.03 | locus YGL167C, strain pmr1, active compounds read low 0.956 | locus YGL173C, strain kem1, active compounds read low 0.973 | locus YGL227W, strain vid30, active compounds read low 0.97 | locus YGL240W, strain doc1, active compounds read low 0.965 | locus YGL248W, strain PDE1, active compounds read low 1.01 | locus YGL253W, strain hxk2, active compounds read low 0.992 | locus YGR135W, strain pre9, active compounds read low 0.981 | locus YGR229C, strain SMI1, active compounds read low 1.08 | locus YGR252W, strain gcn5, active compounds read low 1.05 | locus YHR013C, strain ard1, active compounds read low 0.929 | locus YHR027C, strain rpn1, active compounds read low 0.984 | locus YHR030C, strain SLT2, active compounds read low 0.995 and 1 | locus YHR079C, strain IRE1 (second series), active compounds read low 0.998 | locus YHR079C, strain IRE1, active compounds read low 0.988 | locus YHR094C, strain hxt1, active compounds read low 1.02 | locus YHR129C, strain ARP1, active compounds read low 1.02 | locus YHR142W, strain chs7, active compounds read low 1 | locus YHR200W, strain rpn10, active compounds read low 0.984 | locus YIL066C, strain RNR3, active compounds read low 1.05 | locus YIL073C, strain SPO22, active compounds read low 1.02 | locus YIL125W, strain kgd1, active compounds read low 0.998 | locus YIR030C, strain dcg1, active compounds read low 0.995 | locus YJL092W, strain hpr5, active compounds read low 0.985 | locus YJL095W, strain BCK1 (second series), active compounds read low 0.998 | locus YJL095W, strain BCK1, active compounds read low 1.07 and 1.03 | locus YJL115W, strain asf1, active compounds read low 0.991 | locus YJL129C, strain trk1, active compounds read low 0.983 | locus YJL134W, strain LCB3, active compounds read low 0.996 | locus YJL154C, strain vps35, active compounds read low 0.994 | locus YJL164C, strain tpk1, active compounds read low 1.02 | locus YJL166W, strain qcr8, active compounds read low 0.983 | locus YJL168C, strain set2, active compounds read low 0.996 | locus YJL187C, strain SWE1 (second series), active compounds read low 1.04 | locus YJL187C, strain SWE1, active compounds read low 0.979 | locus YJR043C, strain POL32, active compounds read low 1.04 | locus YJR066W, strain TOR1, active compounds read low 0.951 | locus YKL009W, strain mrt4, active compounds read low 0.986 | locus YKL068W, active compounds read low 0.997 | locus YKL085W, strain MDH1 (second series), active compounds read low 1.01 | locus YKL085W, strain MDH1, active compounds read low 1.01 | locus YKL160W, strain elf1, active compounds read low 1.01 | locus YKL190W, strain CNB1, active compounds read low 1.02 | locus YKR001C, strain vps1, active compounds read low 0.996 | locus YKR026C, strain gcn3, active compounds read low 0.967 | locus YKR091W, strain srl3, active compounds read low 0.969 | locus YLL001W, strain dnm1, active compounds read low 1 | locus YLL026W, active compounds read low 1 | locus YLL041C, strain sdh2, active compounds read low 0.991 | locus YLR027C, strain aat2, active compounds read low 0.979 | locus YLR039C, strain RIC1, active compounds read low 1.07 | locus YLR058C, strain SHM2, active compounds read low 1.02 | locus YLR102C, strain apc9, active compounds read low 0.999 | locus YLR113W, strain HOG1, active compounds read low 1.03 | locus YLR221C, strain rsa3, active compounds read low 0.994 | locus YLR258W, strain gsy2, active compounds read low 0.985 | locus YLR262C, strain YPT6 (second series), active compounds read low 1.01 | locus YLR262C, strain YPT6, active compounds read low 1.04 | locus YLR268W, strain sec22, active compounds read low 1.01 | locus YLR320W, strain mms22, active compounds read low 0.993 | locus YLR330W, strain CHS5, active compounds read low 1.01 | locus YLR342W, strain FKS1 (second series), active compounds read low 1.06 | locus YLR342W, strain FKS1, active compounds read low 0.971 | locus YLR357W, strain rsc2, active compounds read low 0.968 | locus YLR370C, strain arc18, active compounds read low 0.966 | locus YLR371W, strain rom2, active compounds read low 0.971 | locus YLR384C, strain iki3, active compounds read low 0.993 | locus YLR418C, strain cdc73, active compounds read low 1.05 | locus YML016C, strain PPZ1, active compounds read low 1.01 | locus YML032C, strain rad52, active compounds read low 0.997 | locus YML120C, strain ndi1, active compounds read low 0.984 | locus YML124C, strain tub3, active compounds read low 0.998 | locus YMR058W, strain fet3, active compounds read low 0.97 | locus YMR078C, strain ctf18, active compounds read low 0.999 | locus YMR125W, strain sto1, active compounds read low 0.942 | locus YMR129W, active compounds read low 0.974 | locus YMR205C, strain PFK2, active compounds read low 0.934 | locus YMR223W, strain ubp8, active compounds read low 0.987 | locus YMR231W, strain pep5, active compounds read low 0.967 | locus YMR307W, strain GAS1, active compounds read low 1.19 | locus YNL067W, strain RPL9B, active compounds read low 1.05 | locus YNL071W, strain lat1, active compounds read low 0.993 | locus YNL183C, strain NPR1, active compounds read low 0.979 | locus YNL209W, strain ssb2, active compounds read low 0.966 | locus YNL233W, strain BNI4, active compounds read low 1.07 | locus YNL248C, strain rpa49, active compounds read low 1.02 | locus YNL250W, strain rad50, active compounds read low 0.988 | locus YNL271C, strain bni1, active compounds read low 0.988 | locus YNL298W, strain CLA4, active compounds read low 1 | locus YNL307C, strain MCK1, active compounds read low 1 | locus YNL322C, strain KRE1 (second series), active compounds read low 0.971 | locus YNR049C, strain mso1, active compounds read low 0.986 | locus YNR052C, strain pop2, active compounds read low 0.993 | locus YOL006C, strain TOP1, active compounds read low 1.11 | locus YOL012C, strain htz1 1.24 | locus YOL147C, strain pex11, active compounds read low 1.01 | locus YOR001W, strain rrp6, active compounds read low 1.02 | locus YOR061W, strain CKA2, active compounds read low 1.01 | locus YOR069W, strain VPS5, active compounds read low 1 | locus YOR070C, strain gyp1, active compounds read low 0.997 | locus YOR080W, strain dia2, active compounds read low 0.966 | locus YOR083W, strain WHI5, active compounds read low 1.01 | locus YOR106W, strain vam3, active compounds read low 1 | locus YOR136W, strain idh2, active compounds read low 0.995 | locus YOR144C, strain elg1, active compounds read low 1.01 | locus YOR184W, strain ser1, active compounds read low 1.02 | locus YOR231W, strain MKK1, active compounds read low 0.992 | locus YOR265W, strain rbl2, active compounds read low 1.01 | locus YOR270C, strain vph1, active compounds read low 0.974 | locus YOR290C, strain snf2, active compounds read low 0.923 | locus YOR316C, strain cot1, active compounds read low 0.99 | locus YPL051W, strain arl3, active compounds read low 1.01 | locus YPL078C, strain atp4, active compounds read low 0.999 | locus YPL106C, strain sse1, active compounds read low 0.934 | locus YPL240C, strain hsp82, active compounds read low 0.981 | locus YPL256C, strain CLN2, active compounds read low 0.977 | locus YPR119W, strain clb2, active compounds read low 1 | locus YPR141C, strain kar3, active compounds read low 0.986 | locus YPR163C, strain tif3, active compounds read low 0.998 | locus YPR167C, strain met16, active compounds read low 0.999 | strain wtn01, active compounds read low 0.983

— PubChem BioAssay AID1159580 (chemical genetic matrix, 2015)
